High-throughput results: PubChem, National Center for Advancing Translational Sciences (NCATS)
Tau FP inhib: blocks human tau fibril formation measured by polarization; P10636; AID 1468; Potency, µM (doses to about 57.7 µM), without a hit: at the top dose activity, negative = inhibition, usual class: inhibitors; 280,000 compounds, 0.39% hits; K18 P301L tau heparin fibrillization, Alexa594 FP, 6 h; further: nearly all actives have a fitted effect of over 55% in size
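K18 P301L tau (15 uM unlabeled/0.24 uM Alexa 594-labeled, final) + compound + heparin 20 uM final; 100 mM NaOAc pH 7; 6 hr 37 C; ThT 30 uM final added, 1 hr RT; FP ex 555/em 632 nm.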
Tau fluor cs: counter-screen for tau fibril formation inhibitors | Potency, µM (series often up to 57.7 µM), for the others: at the top dose activity change, negative = decrease | tau K18 P301L Alexa594 fluorescence, heparin fibrillization | 280,000 compounds, 0.93% hits; further: nearly all actives have a fitted effect of over 55% in size
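Human tau K18 P301L (15 uM unlabeled, 0.24 uM Alexa 594-labeled) in 100 mM sodium acetate pH 7 with 20 uM heparin, 6 hr at 37 C. ThT 30 uM added, 1 hr ambient; Alexa 594 FP and total fluorescence read at 555/632 nm.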
VDR inhibitor: blocks the human vitamin D receptor. P11473. VDR-SRC2-3 peptide fluorescence polarization, 2 h. Potency, µM, without a hit: max response, negative = inhibition, actives largely listed as inhibitors. 400,000 compounds, 0.93% hits. AID 504847
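FP read-out; VDR + SRC2-3 coactivator peptide; 23 nl compound by pintool; 2 h RT incubation; reagents held at 4 deg C, protected from light.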
Tau ThT inhib: tau fibrillization inhibition (ThT binding); P10636; recombinant tau K18 P301L, heparin-induced fibrillization, ThT fluorescence; Potency, µM (top dose mostly 57.4 µM), without a hit: top-dose activity, negative = inhibition, actives largely listed as inhibitors; 270,000 compounds, 2.1% hits; further: nearly all actives have a fitted effect of over 55% in size
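ThT emission at 510 nm, taken 1 hr after adding 30 uM dye, quantifies aggregates formed when 20 uM heparin acts on human tau K18 P301L for 6 hr at 37 C.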
Sfp PPTase inh: Sfp phosphopantetheinyl transferase inhibition; Q9F4F7; Biochemical Sfp PPTase activity, qHTS; Potency, µM, for inactives: largest response in the series, negative = inhibition, hits mostly inhibitors; 310,000 compounds, 3.5% hits;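 further: the enzyme is Sfp with the accession as filed and its product quenches rhodamine fluorescence; 0% = enzyme reaction without inhibitor and -100% = no enzyme wells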
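With Hepes-Na pH 7.6 buffer containing 10 mM MgCl2, Sfp (15 nM) modified BHQ-2-YbbR (12.5 uM) using rhodamine-CoA (5 uM). Two reads 30 minutes apart at 525/598 nm yielded each well's rate.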
PLK1 PBD inh: inhibitors of human PLK1 polo-box domain binding | AID 720504 | Potency, µM, inactives show max response, negative = inhibition, most hits filed as inhibitors | 360,000 compounds, 2.8% hits | P53350 | Plk1 PBD binding of FITC phosphopeptide, fluorescence polarization; further: series mostly up to about 57 µM; nearly all actives have a fitted effect of over 65% in size
Target sequence (P53350 whole entry, looked up, the tested form may be a part): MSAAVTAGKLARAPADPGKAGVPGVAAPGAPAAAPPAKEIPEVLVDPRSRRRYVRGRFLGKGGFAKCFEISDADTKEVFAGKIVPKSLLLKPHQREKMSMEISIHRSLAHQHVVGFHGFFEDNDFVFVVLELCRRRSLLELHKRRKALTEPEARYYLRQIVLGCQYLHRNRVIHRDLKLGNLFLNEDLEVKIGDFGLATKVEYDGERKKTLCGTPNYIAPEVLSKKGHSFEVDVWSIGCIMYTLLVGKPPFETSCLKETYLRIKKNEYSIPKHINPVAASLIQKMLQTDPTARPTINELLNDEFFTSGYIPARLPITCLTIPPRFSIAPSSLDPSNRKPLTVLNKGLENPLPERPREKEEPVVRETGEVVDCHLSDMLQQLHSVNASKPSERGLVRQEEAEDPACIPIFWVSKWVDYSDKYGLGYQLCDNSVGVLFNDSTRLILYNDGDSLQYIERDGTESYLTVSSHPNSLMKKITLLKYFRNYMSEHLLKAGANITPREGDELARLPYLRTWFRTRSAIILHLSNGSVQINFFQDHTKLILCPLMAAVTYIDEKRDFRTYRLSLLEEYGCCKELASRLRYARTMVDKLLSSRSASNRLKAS
Numbers without * were called inactive; [ ] = dose if it differs, or a comment. Rows were chosen to be rich in hits. Some 6% of all compounds tested hit in one or more screens of this group. The call rests on the fitted dose curve; in most records, active means well fitted curve in the direction sought with a large enough effect; inconclusive means small, poorly fitted or top-dose-only effect, or another doubt; inactive means no such curve, though single readings can be large; an effect the other way counts as inactive or inconclusive. Unless noted, on the % scale 0 is the no-effect control and ±100 the full control effect; potency means the concentration at half of the fitted maximal effect.

`COC(=O)c1sc2nc(-c3ccccc3)c3c(c2c1N)CCCC3` gave Tau FP inhib 7%, Tau fluor cs 0%, VDR inhibitor -4%, Tau ThT inhib -5%, Sfp PPTase inh -17% and PLK1 PBD inh -10%.
Fc1ccccc1Cc1noc(CN2CCC(OCc3cccnc3)CC2)n1 was read as Tau FP inhib -1%, Tau fluor cs 12%[2.34 µM], VDR inhibitor -1%, Tau ThT inhib -15%, Sfp PPTase inh 35µM* and PLK1 PBD inh -9%.
For C#CCNC(=O)C[C@@H]1C[C@@]2(C(=O)OCC)CCCC=C2N(Cc2ccc3c(c2)OCO3)C1=O the results were PLK1 PBD inh 0%.
Screening CC(=O)Nc1cccc(-c2csc(Nc3ccc(Cl)cn3)n2)c1 returned Tau FP inhib -5%, Tau fluor cs 13µM*[quencher], VDR inhibitor -5%, Tau ThT inhib inconclusive, Sfp PPTase inh 13% and PLK1 PBD inh -2%.
Clc1cccc(CSc2nnc(-c3cccnc3)n2Cc2ccco2)c1 was read as Tau FP inhib 2%, Tau fluor cs -1%, VDR inhibitor 8%, Tau ThT inhib 1%, Sfp PPTase inh 50µM* and PLK1 PBD inh -11%.
CN(NS(=O)(=O)c1ccc([N+](=O)[O-])cc1)c1ccccc1 was read as PLK1 PBD inh 3µM*.
O=[N+]([O-])c1ccccc1/C=N/n1c(-c2cccnc2)n[nH]c1=S was read as Tau FP inhib 0%, Tau fluor cs -22%, VDR inhibitor -3%, Tau ThT inhib inconclusive, Sfp PPTase inh inconclusive and PLK1 PBD inh -23%.
CC(C)c1nnc(NC(=O)c2ccc3c(c2)OCO3)s1 was read as Tau FP inhib -8%, Tau fluor cs 3%, VDR inhibitor 1%, Tau ThT inhib 2%, Sfp PPTase inh 5% and PLK1 PBD inh -6%.
Screening COc1cc(-c2nnc(SCC(=O)N3c4ccccc4Sc4ccccc43)o2)cc(OC)c1OC returned Tau FP inhib 5%, Tau fluor cs -23%, VDR inhibitor 6%, Tau ThT inhib -11%, Sfp PPTase inh 0% and PLK1 PBD inh -3%.
`COC(=O)Cc1sc(-c2ccccn2)nc1-c1ccccc1` gave Tau FP inhib -5%, Tau fluor cs -5%, VDR inhibitor 25µM*, Tau ThT inhib -8%, Sfp PPTase inh 22µM* and PLK1 PBD inh 4.7µM*.
Cn1c(=O)c(=O)n(C)c2cc(S(=O)(=O)Nc3ccc(Cl)c(C(F)(F)F)c3)ccc21 was read as Tau FP inhib inconclusive, Tau fluor cs -26%, VDR inhibitor -7% and Tau ThT inhib -15%.
Screening COc1ccc(OC)c(NC(=O)c2cc3c(n(-c4ccc(Cl)cc4)c2=O)CC(C)(C)CC3=O)c1 returned Tau FP inhib -6%, Tau fluor cs 0%, VDR inhibitor -1% and Tau ThT inhib 6%.
Cc1cccc(C)c1OCc1cc(=O)n2c(-c3ccccc3)csc2n1 was read as Tau FP inhib 3%, Tau fluor cs -15%, VDR inhibitor -20% and Tau ThT inhib -2%.
COc1ccc(NC(=O)CSc2nc3ccccc3nc2N2CCC(C)CC2)cc1 was read as Tau FP inhib -11%, Tau fluor cs -28%, VDR inhibitor inconclusive and Tau ThT inhib -14%.
`CC(C)=NNc1nc(-c2ccc([N+](=O)[O-])cc2)cs1` gave Tau FP inhib 10%, Tau fluor cs -29%, VDR inhibitor 12%, Tau ThT inhib 8.9µM*, Sfp PPTase inh -22% and PLK1 PBD inh -8%.
Screening CCc1nnc2c(Nc3ccc(N(CC)CC)cc3C)nc3ccccc3n12 returned Tau FP inhib 2%, Tau fluor cs inconclusive, VDR inhibitor -3% and Tau ThT inhib inconclusive.
For COc1ccc(OCCCC(=O)Nc2cc([N+](=O)[O-])ccc2C)cc1 the results were Tau FP inhib -1%, Tau fluor cs -22%, VDR inhibitor 14%, Tau ThT inhib -12%, Sfp PPTase inh 0% and PLK1 PBD inh -16%.
Screening CNC[C@H]1OCc2ccccc2-c2ccccc2C(=O)N([C@@H](C)CO)C[C@H]1C returned PLK1 PBD inh -4%.
C=CCNC(=S)N1CCN(Cc2ccc3c(c2)OCO3)CC1 was read as VDR inhibitor 6%, Sfp PPTase inh 18µM* and PLK1 PBD inh -9%.
Screening COc1ccccc1CNc1cc(-c2ccccc2)nc2nncn12 returned Tau FP inhib 6%, Tau fluor cs -16%, VDR inhibitor -6% and Tau ThT inhib inconclusive.
`CCc1nnc(NC(=O)c2ccc(S(=O)(=O)N(CC)Cc3ccccc3)cc2)o1` gave Tau FP inhib 8%, Tau fluor cs inconclusive, VDR inhibitor -20%, Tau ThT inhib inconclusive, Sfp PPTase inh 19% and PLK1 PBD inh 3µM*.
`CC(C)(C)OC(=O)N1CCC[C@H]1C(=O)NCc1ccc(Cl)cc1Cl` gave Tau FP inhib 5%, Tau fluor cs -4%, VDR inhibitor inconclusive, Tau ThT inhib -4%, Sfp PPTase inh 15% and PLK1 PBD inh 27µM*.
Screening CN1CCN(Cc2nc3ccccc3c(=O)n2Cc2nc(-c3ccc4ccccc4c3)cs2)CC1 returned Tau FP inhib -2%, Tau fluor cs -6%, VDR inhibitor -3%, Tau ThT inhib inconclusive, Sfp PPTase inh -26% and PLK1 PBD inh inconclusive.
CCN(CC)C(=O)CSC1=Nc2ccccc2C2=NC(Cc3c[nH]c4ccccc34)C(=O)N12 (stereo not given) was read as Tau FP inhib 1%, Tau fluor cs -7%, VDR inhibitor 7%, Tau ThT inhib -13%, Sfp PPTase inh 50µM* and PLK1 PBD inh -2%.
COc1cc(C(=O)NC2CCN(CC(=O)Nc3cccc(C)c3C)CC2)cc(OC)c1OC was read as VDR inhibitor -20%, Sfp PPTase inh 9% and PLK1 PBD inh 27µM*.
`CCN(CC(=O)Nc1ccc(OC)cc1)CC(=O)Nc1cccc(S(=O)(=O)N2CCOCC2)c1` gave PLK1 PBD inh 0%.
CCOc1ccc2[nH]c(=O)c(CN(Cc3ccco3)C(=O)c3ccc(Br)cc3)cc2c1 was read as Tau FP inhib -12%, Tau fluor cs 7%, VDR inhibitor -21%, Tau ThT inhib inconclusive, Sfp PPTase inh 40µM* and PLK1 PBD inh -9%.
Cc1cccn2c(=O)c3cc(C(N)=S)c(=N)n(CCCOC(C)C)c3nc12 was read as Tau FP inhib -6%, Tau fluor cs -7%, VDR inhibitor 25µM*, Tau ThT inhib inconclusive, Sfp PPTase inh inconclusive and PLK1 PBD inh -25%.
Screening Clc1ccccc1-c1cc2nc(NCc3ccco3)ccn2n1 returned PLK1 PBD inh -2%.
